From PubChem BioAssay (NCATS)
Results filed as inconclusive are left out. The source made the active and inactive calls. Calls follow the shape of the dose curve; as a rule, active = well fitted curve in the direction sought with a large enough effect; inconclusive = small, poorly fitted or top-dose-only effect, or another doubt; inactive = no such curve, though single readings can be large; an effect the other way counts as inactive or inconclusive.

Experiments:
[1] = Quantitative High-Throughput drug screen in 47 multiple myeloma cell lines against the NCATS MIPE library collection: FR4_PLB cell viability assay (AID 1918924; also: nearly all actives have a fitted effect of over 35% in size; also: potency is read from the fitted curve at half-maximal effect)
In short: (§1)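 Steps: seed 500 cells per well; pin-transfer MIPE 4.0 library; incubate 48 h at 37C, 5% CO2, humidified; add CellTiter-Glo, 5 min room temperature; read luminescence.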

[2] = Quantitative High-Throughput drug screen in 47 multiple myeloma cell lines against the NCATS MIPE library collection: AMO1_DSMZ cell viability assay (AID 1918927; also: nearly all actives have a fitted effect of over 30% in size; also: potency is read from the fitted curve at half-maximal effect)
In short: (§2)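 CellTiter-Glo luminescence (ATP) after 48 h compound exposure, 37C/5% CO2; 500 cells/well; MIPE 4.0 approved/investigational drugs pinned in; DMSO = 100%, media only = 0% viability.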

[3] = Quantitative High-Throughput drug screen in 47 multiple myeloma cell lines against the NCATS MIPE library collection: ARP1_JJKsccF8 cell viability assay (AID 1918928; also: nearly all actives have a fitted effect of over 40% in size; also: potency is read from the fitted curve at half-maximal effect)
In short: (§3)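 Viability screen: myeloma cells (500/well) incubated 48 h at 37 °C, humidified 5% CO2, with pinned library compounds; CellTiter-Glo added, luminescence read; DMSO wells set 100%, medium-only wells 0%.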

[4] = Quantitative High-Throughput drug screen in 47 multiple myeloma cell lines against the NCATS MIPE library collection: ARD_JJKsccE7 cell viability assay (AID 1918929; also: potency is read from the fitted curve at half-maximal effect)
In short: as §2

[5] = Quantitative High-Throughput drug screen in 47 multiple myeloma cell lines against the NCATS MIPE library collection: KMM1_JCRB cell viability assay (AID 1918960); also: nearly all actives have a fitted effect of over 30% in size; also: potency is read from the fitted curve at half-maximal effect
In short: as §3

[6] = Quantitative High-Throughput drug screen in 47 multiple myeloma cell lines against the NCATS MIPE library collection: JJN3_DSMZ cell viability assay (AID 1918966; also: nearly all actives have a fitted effect of over 50% in size; also: potency is read from the fitted curve at half-maximal effect)
In short: as §2

[7] = Quantitative High-Throughput drug screen in 47 multiple myeloma cell lines against the NCATS MIPE library collection: H1112_PLB cell viability assay (AID 1918967; also: nearly all actives have a fitted effect of over 30% in size; also: potency is read from the fitted curve at half-maximal effect)
In short: as §2

[8] = Quantitative High-Throughput drug screen in 47 multiple myeloma cell lines against the NCATS MIPE library collection: KMS27_JCRB cell viability assay (AID 1918970); conditions: KMS27 myeloma cells, CellTiter-Glo ATP viability, 48 h; viability (% of DMSO): at 45.8 µM (top of the series); also: nearly all actives have a fitted effect of over 30% in size; also: potency is read from the fitted curve at half-maximal effect
In short: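 CellTiter-Glo luminescence after 48 h drug exposure at 37 °C; 500 cells/well, 1536-well format, pin-tool compound addition; DMSO = 100%, media-only = 0% viability.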

[9] = Quantitative High-Throughput drug screen in 47 multiple myeloma cell lines against the NCATS MIPE library collection: KMS12BM_JCRB cell viability assay (AID 1918971); also: nearly all actives have a fitted effect of over 35% in size; also: potency is read from the fitted curve at half-maximal effect
In short: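 Relative luminescence from CellTiter-Glo served as the viability signal, referenced to DMSO-treated (100%) and cell-free medium (0%) controls. Treatment lasted 48 hours at 37C with 500 cells per well.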

[10] = Quantitative High-Throughput drug screen in 47 multiple myeloma cell lines against the NCATS MIPE library collection: EJM_DSMZ cell viability assay (AID 1918926; also: nearly all actives have a fitted effect of over 30% in size; also: potency is read from the fitted curve at half-maximal effect)
In short: as §2

[11] = Quantitative High-Throughput drug screen in 47 multiple myeloma cell lines against the NCATS MIPE library collection: Karpas620_DSMZ cell viability assay (AID 1918959); also: nearly all actives have a fitted effect of over 30% in size; also: potency is read from the fitted curve at half-maximal effect
In short: as §1

[12] = Quantitative High-Throughput drug screen in 47 multiple myeloma cell lines against the NCATS MIPE library collection: KHM11_PLB cell viability assay (AID 1918962); also: nearly all actives have a fitted effect of over 35% in size; also: potency is read from the fitted curve at half-maximal effect
In short: as §1

[13] = Quantitative High-Throughput drug screen in 47 multiple myeloma cell lines against the NCATS MIPE library collection: JIM3_ECACC cell viability assay (AID 1918963; also: nearly all actives have a fitted effect of over 35% in size; also: potency is read from the fitted curve at half-maximal effect)
In short: as §1

[14] = Quantitative High-Throughput drug screen in 47 multiple myeloma cell lines against the NCATS MIPE library collection: INA6_PLB cell viability assay (AID 1918965; also: nearly all actives have a fitted effect of over 55% in size; also: potency is read from the fitted curve at half-maximal effect)
In short: as §2

[15] = Quantitative High-Throughput drug screen in 47 multiple myeloma cell lines against the NCATS MIPE library collection: Karpas25_ECACC cell viability assay (AID 1918968; also: nearly all actives have a fitted effect of over 35% in size; also: potency is read from the fitted curve at half-maximal effect)
In short: as §2

[16] = Quantitative High-Throughput drug screen in 47 multiple myeloma cell lines against the NCATS MIPE library collection: JIM1_ECACC cell viability assay (AID 1918964)
In short: as §2

[17] = Quantitative High-Throughput drug screen in 47 multiple myeloma cell lines against the NCATS MIPE library collection: Karpas417_ECACC cell viability assay (AID 1918961); conditions: Karpas417 myeloma viability, CellTiter-Glo ATP luminescence, 48 h; viability (% of DMSO): at 45.8 µM (top of the series)
In short: as §2

Measured: Potency

CC[C@]1(O)C[C@H]2CN(CCC3=c4ccccc4=N[C]3[C@@](C(=O)OC)(c3cc4c(cc3OC)N(C)[C@H]3[C@@](O)(C(N)=O)[C@H](O)[C@]5(CC)C=CCN6CC[C@]43[C@@H]65)C2)C1
inactive: [1]
active: [2] 0.833 µM | [3] 0.0105 µM | [4] 0.118 µM | [5] 0.105 µM | [6] 0.372 µM | [7] 0.0332 µM | [8] 0.296 µM | [9] 0.0047 µM

C=C1c2cccc(O)c2C(O)=C2C(=O)[C@@]3(O)C(O)=C(C(N)=O)C(=O)[C@@H](N(C)C)[C@@H]3[C@@H](O)[C@H]12
inactive: [2] | [11] | [5] | [12] | [8]
active: [1] 16.6 µM | [10] 9.35 µM | [3] 23.5 µM | [13] 16.6 µM | [14] 13.2 µM | [7] 11.8 µM | [15] 14.8 µM

COc1cc2nccc(Oc3ccc(NC(=O)Nc4ccc(F)cc4F)c(F)c3)c2cc1OC
active: [6] 20.9 µM | [9] 11.8 µM
inactive: [1] | [2] | [3] | [4] | [11] | [5] | [13] | [16] | [7] | [15]

COc1ccc2ccc(=O)oc2c1CC=C(C)C
active: [2] 13.2 µM | [3] 8.33 µM | [11] 16.6 µM | [6] 11.8 µM | [15] 20.9 µM | [8] 18.7 µM | [9] 13.2 µM
inactive: [13]

Cc1cc2nc3c(=O)[nH]c(=O)nc-3n(CC(O)C(O)C(O)CO)c2cc1C (stereo not given)
active: [3] 4.69 µM | [6] 2.64 µM
inactive: [13] | [14] | [7] | [15]

Cc1ccc(NC(=O)c2cccc(N(C)C)c2)cc1NC(=O)c1ccc(O)cc1
active: [2] 0.235 µM | [11] 5.9 µM | [12] 13.2 µM | [14] 16.6 µM | [6] 23.5 µM | [15] 0.118 µM | [8] 1.05 µM | [9] 7.43 µM

COc1cc2c(cc1OC)[C@@H]1Cc3ccc(OC)c(OC)c3CN1CC2
active: [10] 10.5 µM | [3] 13.2 µM | [15] 16.6 µM | [9] 18.7 µM
inactive: [2] | [4] | [11] | [13] | [7] | [8]

C[C@H](CCC(=O)O)[C@H]1CC[C@H]2[C@H]3[C@@H](CC[C@]12C)[C@@]1(C)CC[C@@H](O)C[C@H]1C[C@@H]3O
active: [3] 1.48 µM | [8] 20.9 µM
inactive: [10] | [13] | [14] | [9]

CCC[C@H](Nc1nc(-c2ccc(NC(=O)NCC)c(OC)c2)ncc1C)c1cccnc1
active: [2] 0.001 µM | [3] 0.0083 µM | [4] 0.001 µM | [5] 0.001 µM | [14] 0.001 µM | [7] 0.0047 µM | [8] 0.001 µM

CN(C)CCOc1ccc(C(=C(CCCl)c2ccccc2)c2ccccc2)cc1
inactive: [2] | [3] | [5] | [17] | [12] | [16] | [15] | [8]
active: [14] 4.18 µM | [6] 23.5 µM

O=C(Nc1cccc2c(=O)cc(-c3nn[nH]n3)oc12)c1ccc(OCCCCc2ccccc2)cc1
active: [14] 18.7 µM | [15] 18.7 µM

COc1cc(N2CCN(C)CC2)ccc1Nc1nc(N)c(C(=O)c2c(Cl)cccc2Cl)s1
active: [10] 23.5 µM | [2] 18.7 µM | [5] 18.7 µM | [8] 23.5 µM
inactive: [7]

CC[C@H](C=C[C@@H](C)[C@H]1CC[C@H]2[C@@H]3CC=C4C[C@@H](O)CC[C@]4(C)[C@@H]3CC[C@]12C)C(C)C
active: [10] 7.24 µM | [14] 1.62 µM
inactive: [3] | [4] | [11] | [5] | [6] | [7] | [15] | [8] | [9]

CCOC(=O)c1c(CSc2ccccc2)n(C)c2cc(Br)c(O)c(CN(C)C)c12
active: [2] 26.4 µM | [14] 16.6 µM | [6] 11.8 µM | [7] 6.62 µM | [15] 16.6 µM | [8] 26.4 µM | [9] 18.7 µM

CC(C)CN(C[C@H](O)[C@H](Cc1ccccc1)NC(=O)O[C@H]1CCOC1)S(=O)(=O)c1ccc(N)cc1
active: [6] 1.87 µM | [7] 18.7 µM
inactive: [2] | [11] | [5] | [8]

Nc1nc(Cl)nc2c1ncn2[C@@H]1O[C@H](CO)[C@@H](O)[C@H]1F
active: [2] 0.0418 µM | [3] 2.35 µM | [4] 0.418 µM | [11] 0.469 µM | [12] 0.0148 µM | [13] 0.418 µM | [14] 0.0148 µM | [6] 0.372 µM | [15] 0.526 µM

CC(C)(CO)[C@@H](O)C(=O)NCCC(=O)O
inactive: [10] | [2] | [4] | [5] | [13] | [6] | [7] | [15] | [8] | [9]
active: [3] 1.66 µM

CN1N=C(N)c2cn([C@@H]3O[C@H](COP(=O)(O)O)[C@@H](O)[C@@H]3O)c3ncnc1c23
active: [10] 7.43 µM | [2] 0.0935 µM | [3] 0.469 µM | [11] 0.0833 µM | [12] 0.372 µM | [13] 0.469 µM | [7] 0.526 µM | [15] 0.372 µM | [8] 0.0662 µM | [9] 6.62 µM

CC(C)(C)c1[nH]cnc1C=c1[nH]c(=O)c(=Cc2ccccc2)[nH]c1=O
active: [6] 0.0481 µM
inactive: [2] | [4] | [5] | [13] | [16]

Oc1ccc(C=Cc2cc(O)cc(O)c2)cc1
active: [3] 13.2 µM | [14] 16.6 µM | [15] 18.7 µM | [9] 33.2 µM
inactive: [10] | [2] | [4] | [5] | [16] | [8]
